HP1b chromo inh – HTS for Inhibitors of HP1-beta Chromodomain Interactions with Methylated Histone Tails; Chromobox protein homolog 1 (Homo sapiens), P83916; AlphaScreen HP1-beta / biotin-H3K9me3 peptide binding; Potency, µM (highest dose often 114 µM), for inactives: top-dose activity change, negative = inhibition, actives largely listed as inhibitors; 0.56% of 390,000 active; note: nearly all actives have a fitted effect of over 70% in size
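HP1-beta protein (50 nM final) preincubated 30 min at room temperature with biotinylated H3(1-18)K9me3 peptide (50 nM) in PBS pH 7.4, 0.01% Tween-20, then compound added for 30 min. AlphaScreen streptavidin donor/nickel chelate acceptor beads (10 ug/mL final), 30 min dark, luminescence read.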
G9a inh – qHTS Assay for Inhibitors of Histone Lysine Methyltransferase G9a | Histone-lysine N-methyltransferase EHMT2 (Homo sapiens), Q96KQ7 | G9a H3K9 monomethylation, AlphaScreen, 2 h | Potency, µM (series often up to 102 µM), inactives show top-dose activity, negative = inhibition, most hits filed as inhibitors | 8.8% of 350,000 active | AID 504332, 2011; note: % is set by controls: 0 for no effect and ±100 for the full control effect; nearly all actives have a fitted effect of over 75% in size
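Chemiluminescent proximity detection of H3K9 monomethylation, read after 10 min bead incubation in the dark. Reaction: 20 nM G9a, 500 nM biotin-H3K9 peptide, 20 uM SAM cofactor, 2 h, room temperature, following 15 min enzyme-compound preincubation.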
BAZ2B block – qHTS Assay for Inhibitors of BAZ2B | AlphaScreen BAZ2B-H3K14Ac peptide displacement | Potency, µM (doses to about 114 µM), without a hit: at the top dose activity change, negative = inhibition, hits mostly inhibitors | Bromodomain adjacent to zinc finger domain protein 2B (Homo sapiens), Q9UIF8 | 4.4% of 360,000 active; note: % is set by controls: 0 for no effect and ±100 for the full control effect; nearly all actives have a fitted effect of over 60% in size
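Inhibition is scored as reduced AlphaScreen emission. The BAZ2B/b-H3(5-23)K14Ac complex (50 nM each) in PBS pH 7.4, 0.01% Tween-20 meets compound (up to 110 uM) for 30 min at RT before bead addition.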
Sfp inh – qHTS Assay for Inhibitors of Bacillus subtilis Sfp phosphopantetheinyl transferase (PPTase); Biochemical Sfp PPTase activity, qHTS; Potency, µM, for the others: largest response in the series, negative = inhibition, hits mostly inhibitors; 3.5% of 310,000 active; AID 1490, 2009;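 note: the enzyme is Sfp with the accession as filed and its product quenches rhodamine fluorescence; 0% = enzyme reaction without inhibitor and -100% = no enzyme wells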
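Reaction rates are the 30-min fluorescence difference (ex 525, em 598 nm) in wells containing 15 nM Sfp, 5 uM rhodamine-CoA and 12.5 uM BHQ-2-YbbR at pH 7.6 with 10 mM MgCl2.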
L3MBTL1 inh – qHTS Assay for the Inhibitors of L3MBTL1 | AID 485360, 2010 | Potency, µM (series often up to 57.1 µM), without a hit: at the top dose activity, negative = inhibition, usual class: inhibitors | AlphaScreen L3MBTL1–H3K9me1 peptide binding | 0.66% of 230,000 active | Lethal(3)malignant brain tumor-like protein 1 (Homo sapiens), Q9Y468; note: % is set by controls: 0 for no effect and ±100 for the full control effect; nearly all actives have a fitted effect of over 60% in size
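AlphaScreen proximity signal between nickel-chelate acceptor and streptavidin donor beads (final 10 ug/mL) reports binding of 50 nM L3MBTL1 to 75 nM biotin-H3 K9me1 peptide; complex incubated with compounds 30 min at room temperature; cefsulodin titration as control.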
JMJD2A Tudor – qHTS Assay for Inhibitors of JMJD2A-Tudor Domain | Lysine-specific demethylase 4A (Homo sapiens), O75164 | Potency, µM (titrated, usually from 114 µM), for inactives: top-dose activity change, negative = inhibition, actives largely listed as inhibitors | AlphaScreen JMJD2A-Tudor / H3K4me3 peptide binding | 4.4% of 390,000 active; note: % is set by controls: 0 for no effect and ±100 for the full control effect; nearly all actives have a fitted effect of over 50% in size
Target sequence (O75164 whole entry, looked up, the tested form may be a part): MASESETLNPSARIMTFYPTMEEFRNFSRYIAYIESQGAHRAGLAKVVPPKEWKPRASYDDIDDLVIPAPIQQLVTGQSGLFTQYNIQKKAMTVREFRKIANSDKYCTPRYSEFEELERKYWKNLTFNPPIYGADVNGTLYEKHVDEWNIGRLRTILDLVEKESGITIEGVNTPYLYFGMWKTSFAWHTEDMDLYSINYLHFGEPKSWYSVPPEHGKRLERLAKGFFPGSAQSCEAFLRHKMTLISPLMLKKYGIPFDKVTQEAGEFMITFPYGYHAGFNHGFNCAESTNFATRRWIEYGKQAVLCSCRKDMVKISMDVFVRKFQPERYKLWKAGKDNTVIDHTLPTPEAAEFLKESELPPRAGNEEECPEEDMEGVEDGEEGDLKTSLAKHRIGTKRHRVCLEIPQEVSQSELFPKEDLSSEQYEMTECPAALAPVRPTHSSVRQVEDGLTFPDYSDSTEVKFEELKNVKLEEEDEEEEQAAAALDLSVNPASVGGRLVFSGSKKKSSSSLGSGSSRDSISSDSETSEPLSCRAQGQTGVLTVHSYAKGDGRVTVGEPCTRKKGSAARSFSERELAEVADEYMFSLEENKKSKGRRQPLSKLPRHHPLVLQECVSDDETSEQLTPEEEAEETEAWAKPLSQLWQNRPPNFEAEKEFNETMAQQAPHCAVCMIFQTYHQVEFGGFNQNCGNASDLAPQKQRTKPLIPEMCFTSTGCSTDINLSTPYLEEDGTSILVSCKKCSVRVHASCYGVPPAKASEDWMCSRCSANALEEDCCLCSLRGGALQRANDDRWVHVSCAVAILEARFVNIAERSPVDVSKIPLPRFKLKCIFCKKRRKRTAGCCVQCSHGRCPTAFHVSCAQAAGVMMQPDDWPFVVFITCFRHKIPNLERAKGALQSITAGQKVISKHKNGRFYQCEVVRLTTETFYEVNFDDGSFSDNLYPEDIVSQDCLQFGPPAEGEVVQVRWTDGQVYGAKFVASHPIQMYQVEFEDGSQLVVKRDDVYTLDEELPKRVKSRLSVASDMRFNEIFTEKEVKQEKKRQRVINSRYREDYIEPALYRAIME
* marks the source's active call; other numbers are inactive results; ? = inconclusive; nt = not tested or not shown; ! = not confirmed by another sample; [ ] = remark or other dose. This is a sample that favours compounds with a hit; in the whole collection about 12% have one here. Calls come from the whole dose curve; as a rule, active = well fitted curve in the direction sought with a large enough effect; inconclusive = small, poorly fitted or top-dose-only effect, or another doubt; inactive = no such curve, though single readings can be large; an effect the other way counts as inactive or inconclusive. Potency is the fitted concentration of half-maximal effect.

SMILES	HP1b chromo inh	G9a inh	BAZ2B block	Sfp inh	L3MBTL1 inh	JMJD2A Tudor
COc1ccccc1CCNCc1cccc(C(F)(F)F)c1	11.8%	70.8µM*	7.8%	12.6%	-1.1%	-31.2%
CC(=O)[O][Hg][c]1ccccc1	nt	?	nt	0.178µM*	nt	nt
S=C(S)N1CCCC1	11.1%	0.708µM*	12.4%	5.62µM*	-19.9%	-13.1%
COc1ccc(N2CCN(Cc3nc4ccccc4[nH]3)CC2)cc1	15.8%	31.6µM*	-25.8%	15.9%	nt	-33.8%
CN(C)CCN(C(=O)c1ccc(S(=O)(=O)N2CCc3ccccc32)cc1)c1nc2ccc(F)cc2s1	5.0%	3.55µM*	?	-1.4%	nt	?
CCC[N+]12CCC(CC1)C(=C(c1ccccc1)c1ccccc1)C2	32.0%	-46.1%[59 µM]	-19.2%	17.5%	3.4%	-7.0%
Cn1c(SCC(=O)N2CCOCC2)nnc1-c1cccc(NC(=O)c2ccccc2)c1	13.8%	10µM*	nt	-18.3%	6.8%	89.1µM*
CCCCC/C=C\C/C=C\C/C=C\C/C=C\CCCC(=O)NCCCl	nt	?	nt	31.6µM*	nt	nt
CNC(=S)S	nt	nt	nt	-18.9%	nt	nt
Cc1cc(NC(=O)c2cc(-c3cccc(Cl)c3)on2)nn1Cc1ccc(Cl)cc1	26.6%	?	?	nt	nt	6.8%
Cc1ccc(/C=C2\C(=O)NC(=O)N(CC3CCCO3)C2=O)s1 (centres undefined)	27.0%	?	?	?	-14.9%	-23.4%
CN1CCCCC1c1cccnc1 (centres undefined)	nt	41.0%[59 µM]	nt	-19.1%	nt	nt
C=CCN(C1=NCCN1)c1c(Cl)cccc1Cl	nt	6.4%[59 µM]	nt	-13.5%	nt	nt
Cc1cccc(N2C(=O)NC(=O)/C(=C/c3ccc(N4CCOCC4)cc3)C2=O)c1	23.1%	?	nt	50.1µM*	-6.8%	-11.6%
CCOc1ccc(CN(CCc2ccc3c(c2)OCO3)Cc2cccc(C)c2)cc1	?	0.891µM*	?	nt	nt	22.4µM*
COc1ccccc1NC(=O)Oc1cccc(OC(=O)c2ccccc2)c1	25.4%	70.8µM*	-9.3%	7.5%	nt	-12.7%
COc1ccccc1CN1CCN(C(=O)COc2ccccc2)CC1	?	?	?	-11.2%	11.1%	3.16µM*
COc1ccc(CNC(=O)/C=C\c2ccc3[nH]cc(CCN(C)C)c3c2)cc1	nt	nt	nt	12.7%	nt	nt
COC(C(=O)C(O)C(C)O)C1Cc2cc3cc(OC4CC(OC5CC(O)C(OC)C(C)O5)C(OC(C)=O)C(C)O4)c(C)c(O)c3c(O)c2C(=O)C1OC1CC(OC2CC(OC3CC(C)(O)C(OC(C)=O)C(C)O3)C(O)C(C)O2)C(O)C(C)O1 (centres undefined)	nt	-2.3%[59 µM]	nt	7.5%	nt	nt
CCN(CC)c1ncnc2c1ncn2[C@@H]1O[C@H](COP(=O)(O)OP(=O)(O)C(Br)(Br)P(=O)(O)O)[C@@H](O)[C@H]1O	nt	29.9µM*!	nt	nt	nt	nt
O=C(c1csnn1)N1CCC[C@@]2(CCN(Cc3ccncc3)C2)C1	nt	-2.6%[12.7 µM]	nt	-4.5%	nt	nt
COC(=O)C(N)CCCN=C(N)N[N+](=O)[O-] (centres undefined)	nt	11.4%[12.7 µM]	nt	nt	nt	nt
Cc1cccc(N2C(=O)/C(=C/N3CCN(C(=O)c4ccco4)CC3)C(=O)NC2=S)c1	17.2%	?	-2.5%	?	4.9%	-18.3%
COc1ccc(CNCCc2ccccc2F)c(OC)c1C	?	79.4µM*	?	-21.4%	-9.1%	17.8µM*

Assay outcomes (PubChem)
